From PubChem BioAssay (NCI)
This is part of a sample that, as a whole, favours compounds with a hit. Of some 83,000 tested, about 20% had one in any assay.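 Each cell line was grown in a 96-well plate and treated with one concentration of compound for 48 hours. Values below 10 were considered active.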

Assays:
Assay in all cases: NCI-60 one-dose screen, 48 h (100 = growth as untreated, 0 = no growth, -100 = all killed)
Conditions in all cases: 10 µM
NCI-H23 lung = test system: NCI-H23 lung
NCI-H226 lung = test system: NCI-H226 lung
NCI-H322M lung = test system: NCI-H322M lung
HOP-62 NSCLC = test system: HOP-62 NSCLC
NCI-H460 lung = test system: NCI-H460 lung
HOP-92 NSCLC = test system: HOP-92 NSCLC
NCI-H522 lung = test system: NCI-H522 lung
A549/ATCC NSCLC = test system: A549/ATCC NSCLC
786-0 renal = test system: 786-0 renal
COLO 205 colon = test system: COLO 205 colon
DU-145 prostate = test system: DU-145 prostate
K-562 leukemia = test system: K-562 leukemia
MALME-3M melanoma = test system: MALME-3M melanoma
MDA-MB-231 breast = test system: MDA-MB-231 breast
RXF 393 renal = test system: RXF 393 renal
SF-268 CNS = test system: SF-268 CNS
SF-295 CNS = test system: SF-295 CNS
SF-539 CNS = test system: SF-539 CNS
UACC-257 melanoma = test system: UACC-257 melanoma
M14 melanoma = test system: M14 melanoma

Measured: growth

COS(=O)(=O)c1ccc(Br)cc1
inactive: NCI-H23 lung 97.6% | NCI-H226 lung 101% | NCI-H322M lung 118% | HOP-62 NSCLC 95.6% | NCI-H460 lung 115% | HOP-92 NSCLC 98.1% | NCI-H522 lung 104% | A549/ATCC NSCLC 103% | 786-0 renal 111% | COLO 205 colon 104% | DU-145 prostate 102% | K-562 leukemia 136% | MALME-3M melanoma 119% | MDA-MB-231 breast 92.5% | RXF 393 renal 105% | SF-268 CNS 84.9% | SF-295 CNS 107% | SF-539 CNS 102% | UACC-257 melanoma 93%

COc1nc(N)nc2c1ncn2C1OC(CO)CC1O (centres undefined)
inactive: NCI-H23 lung 103% | NCI-H226 lung 103% | NCI-H322M lung 96.8% | HOP-62 NSCLC 100% | NCI-H460 lung 115% | HOP-92 NSCLC 95.3% | NCI-H522 lung 106% | A549/ATCC NSCLC 111% | 786-0 renal 95.4% | COLO 205 colon 104% | DU-145 prostate 110% | K-562 leukemia 101% | MALME-3M melanoma 100% | MDA-MB-231 breast 112% | RXF 393 renal 112% | SF-268 CNS 108% | SF-295 CNS 113% | SF-539 CNS 45.6% | UACC-257 melanoma 111% | M14 melanoma 104%

CN(C)c1ccc(S(=O)(=O)O)cc1
inactive: NCI-H23 lung 103% | NCI-H226 lung 96.6% | NCI-H322M lung 116% | HOP-62 NSCLC 91.1% | NCI-H460 lung 109% | HOP-92 NSCLC 85.8% | NCI-H522 lung 101% | A549/ATCC NSCLC 105% | 786-0 renal 110% | COLO 205 colon 102% | DU-145 prostate 110% | K-562 leukemia 104% | MALME-3M melanoma 103% | MDA-MB-231 breast 105% | RXF 393 renal 103% | SF-268 CNS 91.9% | SF-295 CNS 107% | SF-539 CNS 91.2% | UACC-257 melanoma 107%

CN(C)c1ccc2oc(=O)c3ccccc3c2c1
inactive: NCI-H23 lung 98.3% | NCI-H226 lung 81.3% | NCI-H322M lung 94.8% | HOP-62 NSCLC 78% | NCI-H460 lung 97.3% | HOP-92 NSCLC 68.3% | NCI-H522 lung 97.1% | A549/ATCC NSCLC 105% | 786-0 renal 79.5% | COLO 205 colon 119% | DU-145 prostate 105% | K-562 leukemia 109% | MALME-3M melanoma 97.6% | MDA-MB-231 breast 77.6% | RXF 393 renal 106% | SF-268 CNS 100% | SF-295 CNS 102% | SF-539 CNS 80.4% | UACC-257 melanoma 106%

CCCNC(=O)c1ccc(S(N)(=O)=O)cc1
inactive: NCI-H23 lung 118% | NCI-H226 lung 108% | NCI-H322M lung 121% | HOP-62 NSCLC 82.8% | NCI-H460 lung 108% | HOP-92 NSCLC 88.9% | NCI-H522 lung 115% | A549/ATCC NSCLC 112% | 786-0 renal 75.4% | COLO 205 colon 132% | DU-145 prostate 109% | K-562 leukemia 107% | MALME-3M melanoma 113% | MDA-MB-231 breast 101% | RXF 393 renal 107% | SF-268 CNS 103% | SF-295 CNS 127% | SF-539 CNS 97.8% | UACC-257 melanoma 110%

CCC(O)CC(CC)CO (centres undefined)
inactive: NCI-H23 lung 101% | NCI-H226 lung 102% | NCI-H322M lung 110% | HOP-62 NSCLC 108% | NCI-H460 lung 94.3% | HOP-92 NSCLC 98.8% | NCI-H522 lung 117% | A549/ATCC NSCLC 105% | 786-0 renal 106% | COLO 205 colon 117% | DU-145 prostate 121% | K-562 leukemia 105% | MALME-3M melanoma 128% | MDA-MB-231 breast 108% | RXF 393 renal 119% | SF-268 CNS 113% | SF-295 CNS 109% | SF-539 CNS 99.4% | UACC-257 melanoma 110% | M14 melanoma 102%

CCOC(=O)c1[nH]c(C)c(C(C)=O)c1C
inactive: NCI-H23 lung 94.2% | NCI-H226 lung 103% | NCI-H322M lung 101% | HOP-62 NSCLC 89.7% | NCI-H460 lung 103% | HOP-92 NSCLC 51% | NCI-H522 lung 83.8% | A549/ATCC NSCLC 105% | 786-0 renal 83.5% | COLO 205 colon 115% | DU-145 prostate 93.7% | K-562 leukemia 87.3% | MALME-3M melanoma 95.7% | MDA-MB-231 breast 96.6% | RXF 393 renal 97.3% | SF-268 CNS 93.5% | SF-295 CNS 92.6% | SF-539 CNS 92.6% | UACC-257 melanoma 98.3%

CC(=O)OCC1=CC2OC(=O)C3=COC(OC4OC(CO)C(O)C(O)C4O)C1C32 (centres undefined)
inactive: NCI-H23 lung 72.4% | NCI-H226 lung 105% | NCI-H322M lung 104% | HOP-62 NSCLC 108% | NCI-H460 lung 120% | HOP-92 NSCLC 89.3% | NCI-H522 lung 93.5% | A549/ATCC NSCLC 138% | 786-0 renal 98.9% | COLO 205 colon 114% | DU-145 prostate 114% | K-562 leukemia 121% | MALME-3M melanoma 96.5% | MDA-MB-231 breast 113% | RXF 393 renal 36.8% | SF-268 CNS 120% | SF-295 CNS 112% | SF-539 CNS 109% | UACC-257 melanoma 102%

O=C(CS)Nc1ccc2ccccc2c1
inactive: NCI-H23 lung 111% | NCI-H226 lung 121% | NCI-H322M lung 127% | HOP-62 NSCLC 120% | NCI-H460 lung 97.6% | HOP-92 NSCLC 101% | NCI-H522 lung 118% | A549/ATCC NSCLC 122% | 786-0 renal 105% | COLO 205 colon 112% | DU-145 prostate 113% | K-562 leukemia 96.8% | MALME-3M melanoma 126% | MDA-MB-231 breast 106% | RXF 393 renal 82.8% | SF-268 CNS 85.8% | SF-295 CNS 123% | SF-539 CNS 99.5% | UACC-257 melanoma 133% | M14 melanoma 111%
